# ChEMBL document CHEMBL2218924, “A broad activity screen in support of a chemogenomic map for kinase signalling research and drug discovery” (Biochem J, 2013)
# Legend:
# [1] = biological target: T1, Mitogen-activated protein kinase kinase kinase 7 (Homo sapiens) (UniProt O43318); conditions: at 10 µM
# T1 sequence (whole entry): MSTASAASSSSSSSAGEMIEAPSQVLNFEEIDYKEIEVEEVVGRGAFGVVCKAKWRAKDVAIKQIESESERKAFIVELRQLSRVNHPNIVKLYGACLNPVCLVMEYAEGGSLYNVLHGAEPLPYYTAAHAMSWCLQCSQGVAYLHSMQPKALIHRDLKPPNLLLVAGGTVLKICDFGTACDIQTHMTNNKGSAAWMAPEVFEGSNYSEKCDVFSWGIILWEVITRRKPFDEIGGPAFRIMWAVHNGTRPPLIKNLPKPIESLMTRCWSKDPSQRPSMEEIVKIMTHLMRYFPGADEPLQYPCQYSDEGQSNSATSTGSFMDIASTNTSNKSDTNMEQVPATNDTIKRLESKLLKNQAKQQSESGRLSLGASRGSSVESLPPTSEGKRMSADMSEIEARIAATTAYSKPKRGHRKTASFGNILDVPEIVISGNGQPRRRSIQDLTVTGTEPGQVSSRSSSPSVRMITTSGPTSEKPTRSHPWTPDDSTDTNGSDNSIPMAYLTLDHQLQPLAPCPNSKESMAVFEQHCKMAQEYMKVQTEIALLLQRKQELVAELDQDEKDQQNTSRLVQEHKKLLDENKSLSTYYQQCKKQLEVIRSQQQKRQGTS
# [2] = biological target: T2, Serine/threonine-protein kinase TAO1 (Homo sapiens) (UniProt Q7L7X3); conditions: at 1 µM
# T2 sequence (whole entry): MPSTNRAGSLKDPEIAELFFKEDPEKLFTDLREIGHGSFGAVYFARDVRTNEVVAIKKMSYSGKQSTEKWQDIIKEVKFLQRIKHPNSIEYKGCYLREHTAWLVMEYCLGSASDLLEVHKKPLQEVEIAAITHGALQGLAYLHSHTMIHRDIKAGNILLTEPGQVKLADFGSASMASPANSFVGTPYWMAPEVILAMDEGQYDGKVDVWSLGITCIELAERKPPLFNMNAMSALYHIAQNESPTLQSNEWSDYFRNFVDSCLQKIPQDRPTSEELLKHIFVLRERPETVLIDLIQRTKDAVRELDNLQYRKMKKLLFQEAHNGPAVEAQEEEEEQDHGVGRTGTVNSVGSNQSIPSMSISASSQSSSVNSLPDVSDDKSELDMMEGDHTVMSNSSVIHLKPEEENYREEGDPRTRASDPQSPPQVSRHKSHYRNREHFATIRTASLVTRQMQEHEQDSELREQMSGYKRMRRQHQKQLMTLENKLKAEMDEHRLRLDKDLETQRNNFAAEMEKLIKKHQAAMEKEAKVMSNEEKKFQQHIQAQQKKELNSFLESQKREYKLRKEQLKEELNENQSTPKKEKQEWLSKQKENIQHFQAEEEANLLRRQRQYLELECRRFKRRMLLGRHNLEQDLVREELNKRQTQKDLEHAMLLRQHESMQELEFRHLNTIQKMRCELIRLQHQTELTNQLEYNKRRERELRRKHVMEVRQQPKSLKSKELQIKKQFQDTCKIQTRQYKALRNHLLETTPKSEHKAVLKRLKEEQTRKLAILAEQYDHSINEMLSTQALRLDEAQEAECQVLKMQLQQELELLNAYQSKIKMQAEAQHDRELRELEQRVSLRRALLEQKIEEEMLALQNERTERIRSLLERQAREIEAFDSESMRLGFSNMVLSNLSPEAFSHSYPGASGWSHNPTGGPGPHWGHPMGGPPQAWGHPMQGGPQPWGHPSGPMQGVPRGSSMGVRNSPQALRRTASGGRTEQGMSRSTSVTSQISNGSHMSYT
# [3] = biological target: T2, Serine/threonine-protein kinase TAO1 (Homo sapiens); conditions: at 10 µM
# [4] = biological target: T3, Serine/threonine-protein kinase TAO2 (Homo sapiens) (UniProt Q9UL54); conditions: at 1 µM
# T3 sequence (whole entry): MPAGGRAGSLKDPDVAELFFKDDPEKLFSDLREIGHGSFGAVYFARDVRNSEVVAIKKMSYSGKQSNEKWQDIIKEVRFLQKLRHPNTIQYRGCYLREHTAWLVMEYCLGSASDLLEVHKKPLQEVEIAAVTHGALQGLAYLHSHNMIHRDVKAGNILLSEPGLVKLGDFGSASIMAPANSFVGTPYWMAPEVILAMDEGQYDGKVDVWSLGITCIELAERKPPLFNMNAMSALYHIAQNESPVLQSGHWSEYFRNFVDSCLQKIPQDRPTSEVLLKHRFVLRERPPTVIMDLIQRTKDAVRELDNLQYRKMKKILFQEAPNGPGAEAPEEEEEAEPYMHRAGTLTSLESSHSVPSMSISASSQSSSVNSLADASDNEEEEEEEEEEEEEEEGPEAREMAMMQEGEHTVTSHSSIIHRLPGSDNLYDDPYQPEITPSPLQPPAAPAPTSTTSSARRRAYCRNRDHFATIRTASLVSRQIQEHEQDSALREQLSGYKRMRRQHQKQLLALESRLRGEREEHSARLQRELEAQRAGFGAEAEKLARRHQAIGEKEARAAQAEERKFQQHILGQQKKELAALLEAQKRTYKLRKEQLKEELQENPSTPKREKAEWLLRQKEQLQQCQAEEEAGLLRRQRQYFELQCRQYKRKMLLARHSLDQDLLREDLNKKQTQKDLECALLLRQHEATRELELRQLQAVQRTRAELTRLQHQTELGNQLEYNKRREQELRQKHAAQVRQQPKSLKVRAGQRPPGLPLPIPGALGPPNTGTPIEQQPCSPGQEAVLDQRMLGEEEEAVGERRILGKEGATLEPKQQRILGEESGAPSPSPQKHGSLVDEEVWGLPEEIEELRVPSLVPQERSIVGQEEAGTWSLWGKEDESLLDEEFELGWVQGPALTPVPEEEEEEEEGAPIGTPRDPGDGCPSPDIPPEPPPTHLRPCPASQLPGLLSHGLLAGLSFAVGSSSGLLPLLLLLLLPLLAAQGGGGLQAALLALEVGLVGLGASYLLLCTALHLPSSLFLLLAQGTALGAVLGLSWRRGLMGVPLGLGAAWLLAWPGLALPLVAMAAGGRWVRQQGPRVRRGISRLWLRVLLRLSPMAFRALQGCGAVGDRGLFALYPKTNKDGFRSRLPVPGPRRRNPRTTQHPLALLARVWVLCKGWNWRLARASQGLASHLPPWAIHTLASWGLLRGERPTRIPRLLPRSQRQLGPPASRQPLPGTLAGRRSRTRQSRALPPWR
# [5] = biological target: T3, Serine/threonine-protein kinase TAO2 (Homo sapiens); conditions: at 10 µM
# [6] = biological target: T4, Serine/threonine-protein kinase TAO3 (Homo sapiens) (UniProt Q9H2K8); conditions: at 1 µM
# T4 sequence (whole entry): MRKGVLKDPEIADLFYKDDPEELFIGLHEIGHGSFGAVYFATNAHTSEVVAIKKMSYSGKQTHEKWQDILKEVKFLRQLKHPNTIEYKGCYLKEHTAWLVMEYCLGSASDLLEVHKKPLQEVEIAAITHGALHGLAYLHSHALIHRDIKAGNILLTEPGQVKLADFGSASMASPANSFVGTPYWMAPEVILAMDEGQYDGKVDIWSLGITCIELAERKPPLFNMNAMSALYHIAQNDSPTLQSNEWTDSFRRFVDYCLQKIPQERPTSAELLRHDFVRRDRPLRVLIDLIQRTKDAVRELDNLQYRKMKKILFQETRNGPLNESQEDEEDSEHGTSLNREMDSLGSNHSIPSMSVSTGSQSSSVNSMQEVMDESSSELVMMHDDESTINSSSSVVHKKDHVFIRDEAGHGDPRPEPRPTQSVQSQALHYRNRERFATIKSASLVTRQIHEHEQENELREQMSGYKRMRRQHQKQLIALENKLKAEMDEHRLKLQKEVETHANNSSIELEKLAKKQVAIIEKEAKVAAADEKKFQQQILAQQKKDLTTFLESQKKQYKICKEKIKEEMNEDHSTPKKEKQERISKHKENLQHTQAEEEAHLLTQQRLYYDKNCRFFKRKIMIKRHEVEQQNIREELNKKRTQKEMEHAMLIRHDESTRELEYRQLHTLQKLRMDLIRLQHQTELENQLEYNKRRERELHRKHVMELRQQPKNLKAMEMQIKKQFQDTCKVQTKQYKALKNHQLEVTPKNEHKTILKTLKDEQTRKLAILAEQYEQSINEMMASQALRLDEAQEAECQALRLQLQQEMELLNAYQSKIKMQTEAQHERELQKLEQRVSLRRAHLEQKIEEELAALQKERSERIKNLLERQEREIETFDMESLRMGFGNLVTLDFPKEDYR
# [7] = biological target: T4, Serine/threonine-protein kinase TAO3 (Homo sapiens); conditions: at 10 µM
# [8] = biological target: T5, Serine/threonine-protein kinase TBK1 (Homo sapiens) (UniProt Q9UHD2); conditions: at 1 µM
# T5 sequence (whole entry): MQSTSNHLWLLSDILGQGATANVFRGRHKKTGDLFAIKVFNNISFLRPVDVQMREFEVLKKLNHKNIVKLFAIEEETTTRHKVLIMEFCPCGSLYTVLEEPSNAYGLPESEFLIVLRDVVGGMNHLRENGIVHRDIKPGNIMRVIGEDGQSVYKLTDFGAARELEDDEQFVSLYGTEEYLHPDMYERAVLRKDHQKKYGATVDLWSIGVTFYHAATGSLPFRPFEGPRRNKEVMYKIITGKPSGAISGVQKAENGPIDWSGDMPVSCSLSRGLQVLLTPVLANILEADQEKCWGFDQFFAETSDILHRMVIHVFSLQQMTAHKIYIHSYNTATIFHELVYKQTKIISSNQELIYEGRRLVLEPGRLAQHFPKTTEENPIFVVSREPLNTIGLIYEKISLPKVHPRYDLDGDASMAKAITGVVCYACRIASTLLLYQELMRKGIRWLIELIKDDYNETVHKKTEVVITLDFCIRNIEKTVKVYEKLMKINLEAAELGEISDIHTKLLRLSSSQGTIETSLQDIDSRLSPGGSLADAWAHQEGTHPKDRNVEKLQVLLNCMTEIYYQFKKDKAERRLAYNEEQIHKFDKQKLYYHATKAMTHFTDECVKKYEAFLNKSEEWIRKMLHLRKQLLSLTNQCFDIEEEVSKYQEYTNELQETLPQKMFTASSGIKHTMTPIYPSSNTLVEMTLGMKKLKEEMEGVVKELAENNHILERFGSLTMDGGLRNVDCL
# [9] = biological target: T5, Serine/threonine-protein kinase TBK1 (Homo sapiens); conditions: at 10 µM
# [10] = biological target: T6, TGF-beta receptor type-1 (Homo sapiens) (UniProt P36897); conditions: at 1 µM
# T6 sequence (whole entry): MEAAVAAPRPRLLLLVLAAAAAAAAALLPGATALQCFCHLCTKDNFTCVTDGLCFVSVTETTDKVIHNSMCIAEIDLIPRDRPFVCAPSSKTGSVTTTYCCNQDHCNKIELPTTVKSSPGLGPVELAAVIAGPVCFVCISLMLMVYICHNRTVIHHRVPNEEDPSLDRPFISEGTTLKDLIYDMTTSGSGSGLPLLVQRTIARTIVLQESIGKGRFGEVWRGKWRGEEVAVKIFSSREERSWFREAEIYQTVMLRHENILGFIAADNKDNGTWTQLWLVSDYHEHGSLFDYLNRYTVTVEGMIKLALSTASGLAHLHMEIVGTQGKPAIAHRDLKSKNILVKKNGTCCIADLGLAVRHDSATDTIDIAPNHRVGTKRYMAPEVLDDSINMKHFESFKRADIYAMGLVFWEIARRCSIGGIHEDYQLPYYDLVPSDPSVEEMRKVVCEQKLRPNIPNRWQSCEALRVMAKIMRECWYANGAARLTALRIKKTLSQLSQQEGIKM
# [11] = biological target: T6, TGF-beta receptor type-1 (Homo sapiens); conditions: at 10 µM
# [12] = biological target: Insulin-like growth factor 1 receptor (Homo sapiens) (UniProt P08069); conditions: at 1 µM
# Chain of Insulin-like growth factor 1 receptor (Homo sapiens) (P08069 31-736 limits assumed): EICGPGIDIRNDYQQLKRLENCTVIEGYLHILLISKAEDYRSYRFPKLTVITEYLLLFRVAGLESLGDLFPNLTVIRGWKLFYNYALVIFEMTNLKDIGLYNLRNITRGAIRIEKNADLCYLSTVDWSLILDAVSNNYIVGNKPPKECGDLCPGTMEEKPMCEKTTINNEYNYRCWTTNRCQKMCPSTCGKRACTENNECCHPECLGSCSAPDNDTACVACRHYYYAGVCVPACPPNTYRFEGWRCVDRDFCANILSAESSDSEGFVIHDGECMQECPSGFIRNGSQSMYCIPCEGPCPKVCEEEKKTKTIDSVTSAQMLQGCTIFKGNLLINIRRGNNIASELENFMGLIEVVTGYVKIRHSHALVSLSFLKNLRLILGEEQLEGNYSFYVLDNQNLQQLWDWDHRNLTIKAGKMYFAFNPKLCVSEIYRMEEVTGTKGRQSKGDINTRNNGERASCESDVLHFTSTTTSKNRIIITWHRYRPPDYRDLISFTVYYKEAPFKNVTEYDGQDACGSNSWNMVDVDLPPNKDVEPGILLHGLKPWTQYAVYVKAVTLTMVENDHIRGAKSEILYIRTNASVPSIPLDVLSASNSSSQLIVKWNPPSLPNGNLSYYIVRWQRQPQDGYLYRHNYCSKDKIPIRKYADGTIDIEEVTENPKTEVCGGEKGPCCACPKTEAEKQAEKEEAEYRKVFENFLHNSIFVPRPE
# Chain of Insulin-like growth factor 1 receptor (Homo sapiens) (P08069 741-1367 limits assumed): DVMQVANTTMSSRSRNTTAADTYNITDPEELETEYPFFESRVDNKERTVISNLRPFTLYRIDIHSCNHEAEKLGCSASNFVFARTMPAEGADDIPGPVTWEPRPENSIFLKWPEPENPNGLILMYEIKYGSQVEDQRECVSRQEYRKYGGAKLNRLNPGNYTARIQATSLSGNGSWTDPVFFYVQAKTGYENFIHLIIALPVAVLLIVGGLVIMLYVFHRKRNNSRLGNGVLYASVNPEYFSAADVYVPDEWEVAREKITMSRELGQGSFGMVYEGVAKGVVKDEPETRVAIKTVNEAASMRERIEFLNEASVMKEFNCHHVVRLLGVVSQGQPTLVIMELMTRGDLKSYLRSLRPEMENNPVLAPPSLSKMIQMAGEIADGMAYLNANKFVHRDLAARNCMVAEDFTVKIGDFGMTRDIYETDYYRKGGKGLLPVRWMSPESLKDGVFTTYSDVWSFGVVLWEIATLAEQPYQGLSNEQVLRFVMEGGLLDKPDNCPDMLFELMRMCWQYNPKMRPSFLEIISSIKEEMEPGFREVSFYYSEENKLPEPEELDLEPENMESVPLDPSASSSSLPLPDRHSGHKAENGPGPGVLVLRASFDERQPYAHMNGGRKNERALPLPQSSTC
# [13] = biological target: Insulin-like growth factor 1 receptor (Homo sapiens) (UniProt P08069); conditions: at 10 µM
# [14] = biological target: T7, Inhibitor of nuclear factor kappa-B kinase subunit alpha (Homo sapiens) (UniProt O15111); conditions: at 1 µM
# T7 sequence (whole entry): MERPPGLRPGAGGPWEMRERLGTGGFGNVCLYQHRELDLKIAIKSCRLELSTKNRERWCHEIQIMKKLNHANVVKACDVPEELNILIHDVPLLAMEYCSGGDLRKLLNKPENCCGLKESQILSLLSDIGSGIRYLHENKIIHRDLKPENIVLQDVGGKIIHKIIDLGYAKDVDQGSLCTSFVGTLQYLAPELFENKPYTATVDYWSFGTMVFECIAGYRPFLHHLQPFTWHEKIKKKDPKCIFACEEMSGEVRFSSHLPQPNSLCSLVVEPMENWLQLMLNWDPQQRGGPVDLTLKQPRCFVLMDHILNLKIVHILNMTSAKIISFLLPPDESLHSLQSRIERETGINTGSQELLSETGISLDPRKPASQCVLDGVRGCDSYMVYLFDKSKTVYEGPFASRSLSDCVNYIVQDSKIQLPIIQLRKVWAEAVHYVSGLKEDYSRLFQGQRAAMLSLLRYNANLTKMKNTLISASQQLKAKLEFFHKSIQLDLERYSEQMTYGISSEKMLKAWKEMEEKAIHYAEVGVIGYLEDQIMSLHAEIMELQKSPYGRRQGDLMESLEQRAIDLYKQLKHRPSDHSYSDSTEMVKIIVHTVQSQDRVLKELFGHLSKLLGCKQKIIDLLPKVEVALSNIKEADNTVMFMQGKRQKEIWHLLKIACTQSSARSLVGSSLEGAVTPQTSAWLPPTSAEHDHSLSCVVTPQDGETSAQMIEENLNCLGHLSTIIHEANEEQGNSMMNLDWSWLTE
# [15] = biological target: T7, Inhibitor of nuclear factor kappa-B kinase subunit alpha (Homo sapiens); conditions: at 10 µM
structure (smiles),measurement,setting,value
O=C(NC(NC(=S)Nc1ccc(F)c([N+](=O)[O-])c1)C(Cl)(Cl)Cl)C(c1ccccc1)c1ccccc1 (stereo not given),residual activity,[1],92%
same,residual activity,[2],93%
same,residual activity,[3],83%
same,residual activity,[4],91%
same,residual activity,[5],92%
same,residual activity,[6],96%
same,residual activity,[7],90%
same,residual activity,[8],96%
same,residual activity,[9],74%
same,residual activity,[10],98%
same,residual activity,[11],87%
same,residual activity,[12],85%
same,residual activity,[13],85%
same,residual activity,[14],90%
same,residual activity,[15],100%
